For 92 molecules, activation results are on record in PubChem BioAssay AID540364 (The Scripps Research Institute Molecular Screening Center, 2011).

Molecules are shown by their SMILES. Among all 360,000 compounds or so, about 2,000 (0.56%) were called active. The list comes from a sample in which actives are over-represented; it also holds similar structures and randomly drawn compounds. Unmarked numbers belong to inactive results.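 Rule for the calls: active = activation above the average of all compounds screened plus 3 SD, cutoff fixed separately per campaign (cut at about 7.5% in these data); inactive = the rest.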

The test in a line: GAA850 frataxin promoter reporter upregulation – cell-based, luciferase luminescence, HEK293 lucGAA850, primary screen (AID 540364).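 Note: 0% = DMSO wells and 100% = 10 µM SAHA wells.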 To be noted: HEK293 lucGAA850 FXN promoter luciferase reporter, 24 h; at 6 µM; hits give high values; percent of 10 µM SAHA response.
As for `CCOC(=O)C1Sc2[nH]c(=O)sc2C(c2ccc(Cl)cc2)C1C(=O)OCC` (configuration not stated), the activation is -10.5%.

As to `CCC(=O)Nc1ccc2c(c1)nc(CCN1CCN(c3ccccn3)CC1)n2C`, the activation was 1.46%. With `CCN(CCN(C)C)C(=O)c1ccc2nc(C)c(N(C)C(=O)CCc3ccccc3)n2c1`, the activation is 0.72%. For the molecule `O=C1[C@H]2[C@@H](c3ccc(F)cc3)N3C(=O)N(c4ccc(C(F)(F)F)cc4)C(=O)[C@@]3(Cc3ccccc3)[C@H]2C(=O)N1C1CCCCC1`, the activation was 7.65% (active). As for `CC(=O)N1CC2(C)CN(C(C)=O)CC(C)(C1)C2=O`, the activation was 1.87%. Regarding `COc1ccccc1-c1cc(C(=O)N2CCCCC2)no1`, the activation is 3.83%.

Consider `COC(=O)[C@@]1(C)[C@H]2C(=O)N(Cc3ccccc3)C(=O)[C@H]2[C@H]2CN=C(SCC3CC3)N21`, for which the activation is 15.7% (active). The same measure for `Nc1nc(NCCCN2CCOCC2)nc(Nc2ccccc2)c1[N+](=O)[O-]`: 0.67%; for `COc1cccc(-n2c(SCC(=O)NC3CCS(=O)(=O)C3)nc3ccccc3c2=O)c1` (configuration not stated): -0.8%. Consider `N#C/C(=C(\O)CCl)c1nnc2n1CCCCC2`, for which the activation is -0.95%. On to `CN1C(=O)/C(=N/OC(=O)c2ccccc2Br)c2ccccc21`, for which the activation was 2.92%. `COc1ccccc1C1=Nc2cccc3cccc(c23)N1`: the activation was 11.7% (active).

With `Cc1cccnc1CC(C)NC(=O)c1cc(COc2cncc(Cl)c2)on1` (configuration not stated), the activation is 3.48%. As to `C=C1c2c(Cl)ccc(O)c2C(O)=C2C(=O)[C@]3(O)C(O)=C(C(N)=O)C(=O)[C@@H](N(C)C)[C@@H]3[C@@H](O)C12` (some centres not stated), the activation was 13.5% (active). The same measure for `CCNC(=O)N(CC)C[C@H]1N[C@@](CC)(C(=O)OC)[C@H]2C(=O)N(Cc3ccccc3)C(=O)[C@@H]12`: 0.95%; for `C=CCn1c(SCc2ccccc2)nc2c1c(=O)[nH]c(=O)n2C`: 4.04%.

`CCCn1c(=NC(C)=O)c(C(=O)OCC)cc2c(=O)n3ccccc3nc21`: the activation was 5.78%.

As for `Cn1c(=O)cc(OCCCC(=O)N2CCN(c3ccccn3)CC2)c2ccccc21`, the activation is -3.01%. In the case of `CN(C)C(CNC(=O)c1cc(Br)c(Br)s1)c1ccco1` (configuration not stated), the activation was 0.51%.

On to `COc1ccc(Nc2nc(NCc3ccco3)nc(N/N=C/c3ccccc3Cl)n2)cc1`, for which the activation was 0.27%. For `CCN(C[C@H]1N[C@@](CC)(C(=O)OC)[C@H]2C(=O)N(Cc3ccccc3)C(=O)[C@@H]12)S(=O)(=O)c1ccccc1`, the activation was 3.23%.

Regarding `Fc1ccc2nc(N3CCCCC3)sc2c1`, the activation was 8.32% (active).

As to `O=C1CCN(C(=O)Nc2ccccc2)N1`, the activation was -0.46%.

Consider `Cc1[nH]c2ccccc2c1C(=O)C(C)Sc1nnc(C2CC2)o1` (configuration not stated), for which the activation was -0.9%. Consider `CCOC(=O)C1Cn2c(nc3c(c2=O)C(C)(CC)Cc2ccccc2-3)S1` (configuration not stated), for which the activation was 1.17%. As for `Fc1ccc2nc(Nc3nc4c(s3)CCCC4)sc2c1`, the activation was 5.51%.

`CC(C)c1ccc(NC2CCCN(C(=O)c3ccncc3)C2)cc1` (configuration not stated): the activation was 3.59%.

For `Cc1c(-c2ccccc2)nc(N)c(C#N)c1-c1cccs1`, the activation is 8.43% (active). Consider `O=C(Nc1nccs1)C1CCCN1S(=O)(=O)c1cccc2cccnc12` (configuration not stated), for which the activation is -0.14%. The same measure for `COc1ccc(NC(=O)CSc2nc(SC)ns2)c(OC)c1`: 7.6% (active); for `CCN1C(=NCCc2cccnc2)N[C@@H](c2ccccc2)[C@H](C(=O)OC)[C@H]1C`: 1.66%. The figure for `Cc1c(Br)c([N+](=O)[O-])nn1C(C)C(=O)Nc1nccs1` (configuration not stated) is 1.64%; for `CC(=O)CCS(=O)(=O)c1ccc(C)c(C)c1` it is 0.08%; for `NC(=O)c1ccsc1NC(=O)COC(=O)COc1ccc(C=O)cc1` it is 1.47%. For `CCOC(=O)C(=Cc1ccccc1)C(=O)c1ccccc1`, the activation was -4.25%. Regarding `COc1ccc(NC(=O)CSc2ccc(-c3ccco3)nn2)c(OC)c1`, the activation was 0.41%. On to `O=C(CC1NCCc2ccccc21)Nc1cccc(Cl)c1` (configuration not stated), for which the activation is 7.89% (active). Regarding `CCOC(=O)C1CCN(c2ncnc3c2c(-c2ccccc2)cn3-c2ccc(C)cc2)CC1`, the activation is 0.35%. As to `COc1ccccc1N(CC(=O)Nc1ccc(C)cc1Cl)S(=O)(=O)c1cccs1`, the activation was 0.98%. On to `Cc1ccc(NC(=O)C(CC(=O)O)C2CCCO2)c(C)c1` (configuration not stated), for which the activation is 0.8%. On to `CC1=C(C(=O)N2CCOCC2)CC(CC(=O)NCc2cccc3ccccc23)C(=O)N1CCC1=CCCCC1` (configuration not stated), for which the activation was -1.16%.

`CCC(c1nnnn1Cc1ccccc1)N(Cc1cc2cc(OC)ccc2[nH]c1=O)CC1CCCO1` (configuration not stated): the activation is 5.86%. As for `CN(N)c1nc(N2CCCC2)nc(N2CCCC2)n1`, the activation was 1.2%.

On to `Cc1cnc(C(=O)OCc2c(C)cc(C(C)(C)C)cc2C)cn1`, for which the activation is 1.56%.

Consider `Cc1cccc(N2C(=O)N3[C@H](c4ccc(F)cc4)[C@@H]4C(=O)N(C5CCCCC5)C(=O)[C@@H]4[C@]3(Cc3ccccc3)C2=O)c1`, for which the activation is 5.49%. On to `CCCCNC(=O)N(O)C1N(/N=C/c2ccccc2O)C(=S)SC1(C)C` (configuration not stated), for which the activation is 14.4% (active). Turning to `CC(=O)N1c2ccc(S(=O)(=O)N3CCC(C(=O)NC4CCCC(C)C4C)CC3)cc2CC1C` (configuration not stated), the activation is 1.08%.

For `CC(C)(C)N1C(=O)[C@H]2[C@@H](c3ccc(Br)cc3)N3C(=O)N(c4cccc(Cl)c4)C(=O)[C@@]3(C)[C@H]2C1=O`, the activation is 14.1% (active). `Fc1ccc(CNc2nc3ccccc3n3nnnc23)cc1`: the activation is 4.29%.

With `COc1ccc(CCNC(=O)C(=O)NCC2OCCN2S(=O)(=O)c2ccc(F)cc2)cc1OC` (configuration not stated), the activation was -0.5%. The figure for `O=C(NCCCNC(=O)c1ccccc1Cl)c1cnccn1` is 1.82%; for `C/C(Cc1ccccc1)=N\NC(=O)CNC(=O)c1ccc2c(c1)OCCO2` it is -1.21%; for `Cc1ccc(S(=O)(=O)N(CC(=O)N/N=C/c2ccc(F)cc2)c2cccc3cccnc23)cc1` it is -4.8%. As to `COc1ccc(CCNS(=O)(=O)c2cc3c(cc2C)NC(=O)CO3)cc1OC`, the activation is -0.37%. Take `COc1ccc(C2Nc3ccccc3C(=O)N2Cc2ccccc2)cc1Cn1nnc2ccccc21` (configuration not stated): the activation was -2.6%. In the case of `Cc1ccc(CNC(=O)Nc2nnc([C@H]3C[C@H](O)[C@@H](CO)O3)s2)cc1`, the activation was 0.3%.

On to `Cc1ccc(CN(C(=O)c2sc3ccccc3c2Cl)C2CCS(=O)(=O)C2)cc1` (configuration not stated), for which the activation is 1.1%. As for `Cc1ccccc1N1CC(c2nc3ccccc3[nH]2)CC1=O` (configuration not stated), the activation is -3.78%. The same measure for `COc1ccc(Nc2oc(-c3ccccc3Cl)nc2C#N)cc1`: -4.29%; for `CC(=O)Nc1cccc(-c2nc3ccccc3s2)c1C`: 1.28%. With `CC1(C(=O)NS(=O)(=O)c2ccccc2Cl)CCN1C(=O)c1cccc(F)c1` (configuration not stated), the activation was 1.46%.

On to `COc1ccc(-c2csc(Cc3nc(O)cs3)n2)cc1`, for which the activation was 21.7% (active). Turning to `Cc1ccsc1C(=O)NCCc1ccco1`, the activation is 2.23%. The figure for `CCN(C(=O)COC(=O)C1CCN(S(=O)(=O)c2ccc(C)c(C)c2)CC1)C1CCS(=O)(=O)C1` (configuration not stated) is 0.06%; for `O=C(COc1ccc(Cl)cc1)NCCS(=O)(=O)N1CCN(c2ccc(F)cc2)CC1` it is -2.02%. On to `CCc1noc(C)c1C(=O)N1CCN(S(=O)(=O)c2cccc(C(F)(F)F)c2)CC1`, for which the activation is -0.49%. The same measure for `N#CC1=C(SCc2ccc(C#N)cc2)N=C(N)C(c2nc(-c3ccccc3)cs2)C12CCCCC2` (configuration not stated): 9.79% (active); for `COc1ccccc1CNC(=O)C1Cc2ccccc2C(=O)O1` (configuration not stated): -0.56%. On to `N#CCCCn1c(O)c(N=NC(=O)C(O)c2ccccc2)c2ccccc21` (configuration not stated), for which the activation was 1.76%. For `Cc1ccn2c(-c3csc(Nc4ccc(C(=O)O)cc4)n3)c(C)nc2c1`, the activation is 1.81%.

For the molecule `Cc1cc(NC(=O)Nc2ccccc2[N+](=O)[O-])no1`, the activation was 3.8%.

Turning to `COc1cc(OC)cc(-c2c(-c3cccs3)c3cc(-c4ccc(OC)cc4F)ccc3n2C)c1`, the activation is 0.9%. The figure for `O=C(NCc1ccco1)/C(=C/c1ccco1)NC(=O)c1ccccc1` is 1.61%; for `COc1ccc(C#Cc2c(-c3ccc(OC)cc3)oc3ccc(-c4ccc5c(c4)OCO5)cc23)cc1` it is 0.99%. The figure for `O=C(Nc1nnc(S(=O)(=O)N2CCCCCC2)s1)c1cccc(Br)c1` is 11% (active).

On to `COc1ccc2[nH]c3nc(SCC(=O)NC4CC4)nnc3c2c1`, for which the activation was 0.57%.

As to `CCOC(=O)C1CCN(C(=O)CN2C(=O)NC(C)(c3ccc4cc(OC)ccc4c3)C2=O)CC1` (configuration not stated), the activation is -1.63%. With `Cc1nnc(Sc2nc3c(c(=O)[nH]c(=O)n3C)n2Cc2ccccc2)s1`, the activation was 21.3% (active). For the molecule `COc1ccc2[nH]c(=O)c(CN(Cc3nnnn3CCc3ccccc3)CC3CCCO3)cc2c1` (configuration not stated), the activation was 7.67% (active). The figure for `Cc1ccc(OCc2nc(C#N)c(N3CCCC3)o2)cc1` is 1.46%.

In the case of `COc1ccc(-n2nc(C(=O)NCC(=O)Nc3cccc(C)n3)c3ccccc3c2=O)cc1`, the activation is -0.56%. The figure for `Cc1cc(-c2n[nH]c(=S)n2/N=C/C(Br)=C/c2ccccc2)n[nH]1` is -0.09%. Consider `CCCCCCCCCCCCN1[C@@H](CC(C)=O)c2cc(F)cc(F)c2S1(=O)=O`, for which the activation is 0.59%.

As to `COc1ccc(-c2cc(C(=O)NCCCN3CCCC3=O)c3ccccc3n2)cc1OC`, the activation was 0.37%. On to `O=C1CSC2=NCN(c3ccccc3)CN12`, for which the activation was 1.46%. For `O=c1[nH]cnc2c1c(-c1ccccc1)cn2-c1ccc(F)cc1`, the activation was 8.36% (active). With `Cc1cc(C)nc(SC(C)C(=O)N/N=C/c2cccs2)n1` (configuration not stated), the activation is -1.1%. With `Cc1nn(-c2ccccc2)c(C)c1/C=N/NC(=O)CSc1nc2ccccc2c(=O)n1-c1ccccc1`, the activation is 0.81%.

In the case of `CCC(C)N1C(=S)SC(C)(C)C1N(O)C(=O)NC1CCCCC1` (configuration not stated), the activation was 0.24%. With `O=C1COc2ccc(C(=O)COC(=O)c3cccnc3Cl)cc2N1`, the activation was 1.97%. As to `COC(=O)[C@]1(Cc2ccccc2)N[C@H](CN(C)S(=O)(=O)c2ccc(F)cc2)[C@@H]2C(=O)N(Cc3ccccc3)C(=O)[C@@H]21`, the activation is -3.95%. For `CCc1nnc(NC(=O)CSc2nnc(COc3ccc(C#N)cc3)n2-c2ccccc2)s1`, the activation was 0.66%.
